Test results taken from PubChem BioAssay (EPA / NIEHS).
Results filed as inconclusive are left out. Calls of active or inactive are those of the source. The calls were made as follows, unless noted: active = hit-call score of the fitted dose curve at least 0.9, where 1 is the maximum; inactive = score below 0.9.

How the values were obtained:
[1] = ATG_NFI_CIS: Attagene CIS-FACTORIAL HepG2 Assay for human Nuclear Factor I (NFI) (AID 2282989); conditions: HepG2 cis-regulatory reporter, NFI response element transcription; actives raise or lower the signal
How it was run: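 Read-out: reporter mRNA via RT-PCR plus capillary electrophoresis with fluorescence detection. Transiently transfected HepG2 (endogenous TF activity on cis promoters), 24 h compound exposure; gain or loss of signal fitted against DMSO.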

[2] = target: Myc proto-oncogene protein (Homo sapiens) (UniProt P01106); assay: ATG_Myc_CIS: Attagene CIS-FACTORIAL HepG2 Assay for human Myelocytomatosis (Myc) Proto-Oncogene Transcription Factor (AID 2282990); conditions: HepG2, Attagene cis-reporter transcription factor activity; actives raise or lower the signal
Sequence of Myc proto-oncogene protein (Homo sapiens) (P01106 whole entry, looked up): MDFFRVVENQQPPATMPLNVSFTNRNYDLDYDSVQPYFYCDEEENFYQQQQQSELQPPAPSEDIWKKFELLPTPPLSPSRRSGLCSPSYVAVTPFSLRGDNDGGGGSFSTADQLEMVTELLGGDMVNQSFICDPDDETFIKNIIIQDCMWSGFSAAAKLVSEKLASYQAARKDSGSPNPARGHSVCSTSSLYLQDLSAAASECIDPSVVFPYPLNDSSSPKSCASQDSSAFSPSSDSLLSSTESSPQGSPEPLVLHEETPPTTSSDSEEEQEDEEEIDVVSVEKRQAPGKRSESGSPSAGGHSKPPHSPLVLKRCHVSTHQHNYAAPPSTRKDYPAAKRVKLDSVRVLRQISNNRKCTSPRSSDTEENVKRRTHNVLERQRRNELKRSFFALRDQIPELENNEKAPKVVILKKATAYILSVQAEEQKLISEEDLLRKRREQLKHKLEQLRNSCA
How it was run: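 Transiently transfected HepG2 cells bearing cis-promoter reporter units for endogenous transcription factors; 24 h exposure. Reporter mRNA measured by RT-PCR, 6-FAM primer extension, HpaI cut and capillary electrophoresis; bidirectional fit relative to DMSO.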

[3] = ATG_NRF2_ARE_CIS: Attagene CIS-FACTORIAL HepG2 Assay for human Nuclear Factor Erythroid 2 Related Factor 2 (NFR2) response to Antioxidant Response Elements (ARE) (AID 2282992); conditions: HepG2 Attagene ARE/NRF2 reporter, transcription factor activity; actives raise or lower the signal
How it was run: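 Endogenous transcription factor activity read out as reporter transcript levels (RT-PCR plus capillary electrophoresis, fluorescence) in transiently transfected HepG2 cells. Measured at 24 h after dosing; gain or loss of signal fitted versus DMSO.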

[4] = ATG_Oct_MLP_CIS: Attagene CIS-FACTORIAL HepG2 Assay for human Octamer-Binding Transcription Factor (Oct) (AID 2282993); conditions: HepG2 Attagene cis-factorial Oct reporter, mRNA; actives raise or lower the signal
How it was run: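 Read-out: reporter mRNA via RT-PCR plus capillary electrophoresis of 6-FAM-labelled fragments. Transiently transfected HepG2, 24 h exposure, endogenous TF activity on cis elements. Gain or loss of signal fitted relative to DMSO.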

[5] = target: Cellular tumor antigen p53 (Homo sapiens) (UniProt P04637); assay: ATG_p53_CIS: Attagene CIS-FACTORIAL HepG2 Assay for human p53 Transcription Factor (AID 2282994); conditions: HepG2 p53 cis-element reporter, Attagene mRNA; actives raise or lower the signal
Sequence of Cellular tumor antigen p53 (Homo sapiens) (P04637 whole entry, looked up): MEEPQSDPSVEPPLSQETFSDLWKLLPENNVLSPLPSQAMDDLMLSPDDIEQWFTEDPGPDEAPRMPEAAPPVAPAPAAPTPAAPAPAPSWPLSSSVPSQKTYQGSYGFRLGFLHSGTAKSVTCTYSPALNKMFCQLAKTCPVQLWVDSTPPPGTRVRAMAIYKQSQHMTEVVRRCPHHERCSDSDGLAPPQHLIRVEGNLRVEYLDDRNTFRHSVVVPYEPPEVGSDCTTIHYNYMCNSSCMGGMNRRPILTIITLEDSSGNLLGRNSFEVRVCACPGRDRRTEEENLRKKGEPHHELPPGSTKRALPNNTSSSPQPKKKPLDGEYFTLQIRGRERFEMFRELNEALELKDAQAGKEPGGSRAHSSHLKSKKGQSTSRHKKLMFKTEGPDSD
How it was run: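 Endogenous p53 activity read in transiently transfected HepG2 from a cis-element-driven reporter transcript after 24 h exposure. RNA reverse-transcribed, PCR-amplified, fluorescently labelled and sized by capillary electrophoresis; gain or loss fitted against DMSO baseline.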

[6] = BSK_3C_TissueFactor: BioMAP Diversity Plus: 3C Assay for Tissue Factor Biomarker Activity (AID 2282997); conditions: BioMAP 3C HUVEC, tissue factor biomarker readout; actives raise or lower the signal
How it was run: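 Tissue factor on primary human umbilical vein endothelium was read by ELISA 24 h after dosing, gain or loss relative to DMSO. Cytotoxicity ran alongside via SRB (0.1%, TCA-fixed, 560 nm).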

[7] = BSK_3C_uPAR: BioMAP Diversity Plus: 3C Assay for Urokinase-type plasminogen activator receptor (uPAR) Biomarker Activity (AID 2282998); conditions: BioMAP 3C HUVEC, uPAR biomarker ELISA; actives raise or lower the signal
How it was run: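 HUVEC primary cells; 24 h post-dose; uPAR by ELISA; gain or loss of signal fitted bidirectionally vs DMSO baseline.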

[8] = BSK_3C_VCAM1: BioMAP Diversity Plus: 3C Assay for Vascular cell adhesion molecule 1 (VCAM1) Biomarker Activity (AID 2282999); conditions: BioMAP 3C HUVEC, VCAM1 ELISA, cytokine-stimulated; actives raise or lower the signal
How it was run: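 HUVEC primary cells, 24 h compound exposure; VCAM-1 by ELISA; gain/loss of signal fitted bidirectionally vs DMSO baseline.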

[9] = BSK_4H_Eotaxin3: BioMAP Diversity Plus: 4H Assay for Eotaxin 3 Biomarker Activity (AID 2283000); conditions: primary human endothelial cells (HUVEC); actives raise or lower the signal
How it was run: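 Human umbilical vein endothelial cells (BSK_4H system) dosed with test chemical; Eotaxin-3 (CCL26) measured by ELISA 24 h after dosing. Bidirectional curve fitting relative to DMSO negative control as baseline.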

[10] = target: human Peroxisome Proliferator-activated Receptor alpha (PPARa), PPARA (gene 5465) (UniProt Q07869); assay: ATG_PPARa_TRANS: Attagene TRANS-FACTORIAL HepG2 Assay for human Peroxisome Proliferator-activated Receptor alpha (PPARa) (AID 2283001; active = hit-call score of the fitted dose curve at least 0.9, where 1 is the maximum;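 as to AC50: potency for gain of reporter signal over DMSO so agonist or activator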)
Sequence of human Peroxisome Proliferator-activated Receptor alpha (PPARa), PPARA (gene 5465) (Q07869 whole entry, looked up): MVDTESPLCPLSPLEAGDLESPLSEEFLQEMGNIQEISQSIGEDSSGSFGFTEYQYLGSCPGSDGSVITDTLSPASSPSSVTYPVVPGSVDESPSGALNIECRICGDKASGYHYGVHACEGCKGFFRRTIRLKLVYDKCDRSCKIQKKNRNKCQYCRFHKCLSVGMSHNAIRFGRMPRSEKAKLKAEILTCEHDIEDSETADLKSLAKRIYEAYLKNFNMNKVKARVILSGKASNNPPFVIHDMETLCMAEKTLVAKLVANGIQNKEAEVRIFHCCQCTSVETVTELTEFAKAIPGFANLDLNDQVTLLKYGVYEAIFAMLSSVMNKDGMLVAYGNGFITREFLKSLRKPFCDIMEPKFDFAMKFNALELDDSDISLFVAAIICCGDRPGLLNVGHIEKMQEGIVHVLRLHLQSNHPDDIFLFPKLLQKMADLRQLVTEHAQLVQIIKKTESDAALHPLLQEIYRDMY
How it was run: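 HepG2, transient MRTU transfection, 24 h treatment. RT-PCR → FAM labelling → capillary electrophoresis. Fit vs DMSO, positive direction.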

[11] = read-out: Intercellular Adhesion Molecule 1 (ICAM1), ICAM1 (gene 3383); assay: BSK_3C_ICAM1: BioMAP Diversity Plus: 3C Assay for Intercellular Adhesion Molecule 1 (ICAM1) Biomarker Activity (AID 2283003); conditions: primary human endothelial cells (HUVEC); actives raise or lower the signal
How it was run: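 ELISA readout of ICAM1 in human umbilical vein endothelial cells in the 3C system, taken 24 h post-dose. Gain or loss of signal versus DMSO was fitted in both directions, with SRB total-protein staining run in parallel.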

[12] = target: human Retinoic Acid Receptor beta (RARb), RARB (gene 5915) (UniProt P10826); assay: ATG_RARb_TRANS: Attagene TRANS-FACTORIAL HepG2 Assay for human Retinoic Acid Receptor beta (AID 2283004; active = hit-call score of the fitted dose curve at least 0.9, where 1 is the maximum)
Sequence of human Retinoic Acid Receptor beta (RARb), RARB (gene 5915) (P10826 whole entry, looked up, the tested form may be a part): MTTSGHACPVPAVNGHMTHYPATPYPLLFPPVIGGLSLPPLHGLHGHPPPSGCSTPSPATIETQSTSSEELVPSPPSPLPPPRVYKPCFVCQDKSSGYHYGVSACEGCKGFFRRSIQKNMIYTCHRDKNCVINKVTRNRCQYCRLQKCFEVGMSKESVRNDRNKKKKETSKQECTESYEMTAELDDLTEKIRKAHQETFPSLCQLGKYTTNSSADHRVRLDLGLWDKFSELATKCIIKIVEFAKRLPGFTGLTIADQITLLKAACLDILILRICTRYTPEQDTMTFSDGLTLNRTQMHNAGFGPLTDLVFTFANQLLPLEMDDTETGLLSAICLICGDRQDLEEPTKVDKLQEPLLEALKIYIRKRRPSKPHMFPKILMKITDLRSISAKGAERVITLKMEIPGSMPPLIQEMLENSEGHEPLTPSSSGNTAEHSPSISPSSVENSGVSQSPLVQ
How it was run: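 Induction of reporter mRNA from a chimeric RARb-Gal4 construct was measured by RT-PCR, FAM labelling, HpaI digestion and capillary electrophoresis. Measurements followed 24 h compound treatment of transiently transfected human HepG2 liver cells, with DMSO as baseline.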

[13] = target: Retinoic acid receptor alpha (Homo sapiens) (UniProt P10276); assay: ATG_RARa_TRANS: Attagene TRANS-FACTORIAL HepG2 Assay for human Retinoic Acid Receptor alpha (RARa) (AID 2283005; active = hit-call score of the fitted dose curve at least 0.9, where 1 is the maximum)
Sequence of Retinoic acid receptor alpha (Homo sapiens) (P10276 whole entry, looked up, the tested form may be a part): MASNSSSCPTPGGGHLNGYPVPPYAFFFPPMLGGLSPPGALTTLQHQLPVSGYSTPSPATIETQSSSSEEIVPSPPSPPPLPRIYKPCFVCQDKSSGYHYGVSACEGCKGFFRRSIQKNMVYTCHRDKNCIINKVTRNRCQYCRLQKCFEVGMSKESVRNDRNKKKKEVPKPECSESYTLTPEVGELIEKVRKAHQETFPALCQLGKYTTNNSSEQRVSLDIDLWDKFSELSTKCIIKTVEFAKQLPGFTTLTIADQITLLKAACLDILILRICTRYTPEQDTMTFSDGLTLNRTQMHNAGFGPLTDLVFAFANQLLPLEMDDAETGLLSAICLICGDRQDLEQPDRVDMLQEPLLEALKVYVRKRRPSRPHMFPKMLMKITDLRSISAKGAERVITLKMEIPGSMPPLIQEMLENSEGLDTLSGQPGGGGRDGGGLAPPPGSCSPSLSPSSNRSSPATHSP
How it was run: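 HepG2 transiently transfected with multiplex GAL4-UAS reporter units including a human RARa–GAL4 chimera; 24 h compound exposure. Reporter mRNA quantified by RT-PCR, 6-FAM labeling and capillary electrophoresis; gain of signal versus DMSO.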

[14] = BSK_3C_Proliferation: Cell Proliferation Assessment in the BioMAP Diversity Plus: 3C Assay (AID 2283006); conditions: primary human endothelial cells (HUVEC);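 as to AC50: potency may reflect either rise or fall in cell number versus DMSO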
How it was run: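 Proliferation as total protein: sulforhodamine B (0.1%) stain of TCA-fixed subconfluent human umbilical vein endothelial cells, absorbance 560 nm, 48 h after dosing. Activity fitted in both directions against DMSO baseline.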

[15] = target: Nuclear receptor subfamily 1 group I member 2 (Homo sapiens) (UniProt O75469); assay: ATG_PXR_TRANS: Attagene TRANS-FACTORIAL HepG2 Assay for human Pregnane X Receptor (PXR) (AID 2283008; active = hit-call score of the fitted dose curve at least 0.9, where 1 is the maximum)
Sequence of Nuclear receptor subfamily 1 group I member 2 (Homo sapiens) (O75469 whole entry, looked up, the tested form may be a part): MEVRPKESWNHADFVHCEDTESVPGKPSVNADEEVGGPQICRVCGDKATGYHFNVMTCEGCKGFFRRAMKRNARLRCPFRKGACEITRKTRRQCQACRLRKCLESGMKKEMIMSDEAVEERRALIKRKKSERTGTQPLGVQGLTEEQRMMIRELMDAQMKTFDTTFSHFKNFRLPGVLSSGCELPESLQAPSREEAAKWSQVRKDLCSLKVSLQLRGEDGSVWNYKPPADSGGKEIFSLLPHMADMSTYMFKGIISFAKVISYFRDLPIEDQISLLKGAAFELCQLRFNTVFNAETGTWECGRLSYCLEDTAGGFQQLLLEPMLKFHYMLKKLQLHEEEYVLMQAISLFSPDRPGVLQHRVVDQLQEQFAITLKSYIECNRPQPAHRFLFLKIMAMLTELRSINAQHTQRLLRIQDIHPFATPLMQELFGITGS
How it was run: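 Transactivation by exogenous PXR–GAL4 fusion measured as reporter transcript induction after 24 h compound treatment of transfected human HepG2 cells. Read-out via RT-PCR and capillary electrophoresis of labelled fragments, fitted upward relative to DMSO.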

[16] = target: human Retinoic Acid Receptor gamma (RARg), RARG (gene 5916) (UniProt P13631); assay: ATG_RARg_TRANS: Attagene TRANS-FACTORIAL HepG2 Assay for human Retinoic Acid Receptor gamma (RARg) (AID 2283009; active = hit-call score of the fitted dose curve at least 0.9, where 1 is the maximum)
Sequence of human Retinoic Acid Receptor gamma (RARg), RARG (gene 5916) (P13631 whole entry, looked up, the tested form may be a part): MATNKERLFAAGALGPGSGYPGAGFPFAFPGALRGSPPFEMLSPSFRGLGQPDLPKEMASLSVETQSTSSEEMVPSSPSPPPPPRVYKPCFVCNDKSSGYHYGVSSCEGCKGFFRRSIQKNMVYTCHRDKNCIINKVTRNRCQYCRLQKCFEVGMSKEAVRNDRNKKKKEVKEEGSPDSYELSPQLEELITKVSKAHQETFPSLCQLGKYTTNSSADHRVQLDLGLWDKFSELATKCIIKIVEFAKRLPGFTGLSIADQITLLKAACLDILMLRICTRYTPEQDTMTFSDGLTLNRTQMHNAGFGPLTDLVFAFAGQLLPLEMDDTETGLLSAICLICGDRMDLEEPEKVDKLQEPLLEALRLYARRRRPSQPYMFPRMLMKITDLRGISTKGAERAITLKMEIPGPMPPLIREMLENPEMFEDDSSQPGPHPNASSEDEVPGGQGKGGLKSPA
How it was run: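 Transactivation of exogenous RARg-Gal4 fusion measured as reporter transcript induction after 24 h in transfected HepG2 cells. RNA reverse-transcribed, amplified, fluorescently labeled and resolved by capillary electrophoresis; increase relative to DMSO.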

[17] = target: Peroxisome proliferator-activated receptor gamma (Homo sapiens) (UniProt P37231); assay: ATG_PPARg_TRANS: Attagene TRANS-FACTORIAL HepG2 Assay for human Peroxisome Proliferator-activated Receptor-gamma (PPARg) (AID 2283007; active = hit-call score of the fitted dose curve at least 0.9, where 1 is the maximum)
Sequence of Peroxisome proliferator-activated receptor gamma (Homo sapiens) (P37231 whole entry, looked up, the tested form may be a part): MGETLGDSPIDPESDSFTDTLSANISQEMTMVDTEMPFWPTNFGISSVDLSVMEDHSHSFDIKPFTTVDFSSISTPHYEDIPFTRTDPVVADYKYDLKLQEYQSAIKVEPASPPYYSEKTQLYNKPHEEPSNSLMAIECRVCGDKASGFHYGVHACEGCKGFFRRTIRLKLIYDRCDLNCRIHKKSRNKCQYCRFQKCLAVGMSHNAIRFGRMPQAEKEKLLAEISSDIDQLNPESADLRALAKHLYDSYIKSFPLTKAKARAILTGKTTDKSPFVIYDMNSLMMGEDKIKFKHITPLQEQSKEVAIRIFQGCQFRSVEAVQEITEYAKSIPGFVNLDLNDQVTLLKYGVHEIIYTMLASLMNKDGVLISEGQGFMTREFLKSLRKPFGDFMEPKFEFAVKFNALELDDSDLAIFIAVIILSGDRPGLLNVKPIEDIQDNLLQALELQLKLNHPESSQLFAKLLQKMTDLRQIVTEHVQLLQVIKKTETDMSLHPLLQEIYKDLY
How it was run: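 Transient transfection of HepG2 with GAL4-UAS-driven reporter units; chemical dosing 24 h; total RNA → oligo(dT) RT → PCR with reporter primers → 6-FAM primer extension → HpaI digest 2 h 37 C → capillary electrophoresis. Positive direction vs DMSO.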

[18] = target: human Peroxisome Proliferator-activated Receptor delta (PPARd), PPARD (gene 5467) (UniProt Q03181); assay: ATG_PPARd_TRANS: Attagene TRANS-FACTORIAL HepG2 Assay for human Peroxisome Proliferator-activated Receptor delta (PPARd) (AID 2283002; active = hit-call score of the fitted dose curve at least 0.9, where 1 is the maximum)
Sequence of human Peroxisome Proliferator-activated Receptor delta (PPARd), PPARD (gene 5467) (Q03181 whole entry, looked up, the tested form may be a part): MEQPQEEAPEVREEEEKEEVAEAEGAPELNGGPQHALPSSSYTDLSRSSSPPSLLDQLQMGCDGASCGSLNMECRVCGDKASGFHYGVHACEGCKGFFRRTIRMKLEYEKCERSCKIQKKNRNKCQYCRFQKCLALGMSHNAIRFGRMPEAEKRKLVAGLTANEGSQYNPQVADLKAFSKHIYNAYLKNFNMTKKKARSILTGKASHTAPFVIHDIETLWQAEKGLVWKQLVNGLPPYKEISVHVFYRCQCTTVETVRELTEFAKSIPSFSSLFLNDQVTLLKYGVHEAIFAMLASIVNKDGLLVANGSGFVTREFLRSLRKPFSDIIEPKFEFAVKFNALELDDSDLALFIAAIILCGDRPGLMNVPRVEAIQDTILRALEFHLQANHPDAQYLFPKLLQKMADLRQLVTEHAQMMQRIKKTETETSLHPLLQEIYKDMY
How it was run: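 HepG2 cells transiently transfected with GAL4-UAS multiplexed reporter units driven by exogenous chimeric NR-GAL4 proteins; 24 h compound exposure. Reporter mRNA measured by RT-PCR, 6-FAM primer extension, HpaI digestion and capillary electrophoresis; gain of signal fitted relative to DMSO.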

[19] = target: human RAR-related Orphan Receptor gamma (RORg), RORC (gene 6097) (UniProt P51449); assay: ATG_RORg_TRANS: Attagene TRANS-FACTORIAL HepG2 Assay for human RAR-related Orphan Receptor gamma (RORg) (AID 2283011; active = hit-call score of the fitted dose curve at least 0.9, where 1 is the maximum)
Sequence of human RAR-related Orphan Receptor gamma (RORg), RORC (gene 6097) (P51449 whole entry, looked up, the tested form may be a part): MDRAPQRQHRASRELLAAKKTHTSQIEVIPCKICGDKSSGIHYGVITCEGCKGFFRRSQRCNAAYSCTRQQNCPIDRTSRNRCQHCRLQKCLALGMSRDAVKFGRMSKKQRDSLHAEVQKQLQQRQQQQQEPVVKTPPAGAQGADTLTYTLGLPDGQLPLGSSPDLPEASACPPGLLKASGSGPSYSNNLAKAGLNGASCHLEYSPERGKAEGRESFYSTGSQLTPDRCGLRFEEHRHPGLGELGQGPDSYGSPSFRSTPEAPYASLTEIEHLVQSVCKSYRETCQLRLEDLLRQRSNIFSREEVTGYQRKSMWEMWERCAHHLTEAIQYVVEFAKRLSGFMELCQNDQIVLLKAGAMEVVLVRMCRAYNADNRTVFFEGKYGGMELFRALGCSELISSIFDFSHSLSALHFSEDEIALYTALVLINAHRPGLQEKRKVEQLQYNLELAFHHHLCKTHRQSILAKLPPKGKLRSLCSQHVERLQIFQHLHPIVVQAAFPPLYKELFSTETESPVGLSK
How it was run: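 Reporter transcripts from a transfected RORg-GAL4 chimera in HepG2 cells were quantified 24 h after dosing by RT-PCR, 6-FAM labelling, HpaI digestion and capillary electrophoresis; increases over DMSO baseline were fitted.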

[20] = ATG_NF_kB_CIS: Attagene CIS-FACTORIAL HepG2 Assay for human Nuclear Factor Kappa B (NF-kB) (AID 2282991); conditions: HepG2 Attagene cis-factorial NF-kB reporter mRNA; actives raise or lower the signal
How it was run: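 Transient MRTU transfection of human HepG2 liver cells → 24 h chemical exposure → total RNA, oligo(dT) RT → PCR, 6-FAM primer extension, HpaI digest 2 h 37 C → CE fragment analysis. Bidirectional fitting, DMSO negative control.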

Measured: AC50

CCOC(=O)c1ccc(C2CCC(NC[C@H](O)COc3ccc(O)c(NS(C)(=O)=O)c3)CC2)cc1 (stereo partly specified)
inactive: [1] | [3] | [6] | [9] | [11] | [13] | [16]
active: [2] 53.8 µM | [4] 49.2 µM | [5] 50 µM | [7] 31.2 µM | [8] 30.5 µM | [10] 54.8 µM | [12] 52.3 µM | [14] 28.1 µM | [15] 33 µM

CC(C)CCCCCCOC(=O)c1ccc(C(=O)OCCCCCCC(C)C)c(C(=O)OCCCCCCC(C)C)c1
inactive: [1] | [2] | [3] | [4] | [5] | [6] | [7] | [8] | [9] | [11] | [12] | [13] | [14] | [17]

CCCCC(CC)COC(=O)CCCCCCCCC(=O)OCC(CC)CCCC (stereo unspecified)
inactive: [1] | [2] | [3] | [4] | [5] | [6] | [7] | [8] | [9] | [10] | [18] | [11] | [14] | [15] | [19]

CCCCCCc1ccc(O)cc1O
active: [3] 24.3 µM | [4] 50.9 µM | [6] 33.8 µM | [7] 31.8 µM | [8] 34.3 µM | [9] 32.2 µM | [14] 30.2 µM
inactive: [1] | [2] | [5] | [10] | [15]

COC(=O)CC(=O)OC
inactive: [1] | [2] | [3] | [4] | [5] | [6] | [7] | [8] | [9] | [11] | [14]

Nc1nc2ncc(CNc3ccc(C(=O)N[C@@H](CCC(=O)O)C(=O)O)cc3)nc2c(=O)[nH]1
inactive: [1] | [2] | [20] | [3] | [4] | [5] | [6] | [7] | [8] | [9] | [11] | [14] | [19]

O=C(O)CC(O)C(=O)O (stereo unspecified)
inactive: [1] | [2] | [3] | [4] | [5] | [6] | [7] | [8] | [9] | [10] | [11] | [12] | [14] | [15] | [16]

CC(C)=CCC/C(C)=C/CO
inactive: [1] | [2] | [3] | [4] | [5] | [6] | [7] | [8] | [9] | [10] | [11] | [12] | [14] | [15] | [19]
